Most compounds without a hit are left out; they make up all but 4% or so of the library.
697 NFkB inh: inhibitors of the PMA/ionomycin-induced NF-kB reporter in 697 B cells; 330,000 compounds, 0.33% hits; inhibition, % at 4 µM; AID 435022; 697 B-cell NF-kB luciferase reporter, 16 h; in the data active = inhibition above about 35%
Gli-Sufu antag: blocks Gli-Sufu signaling in a luciferase reporter | Sufu-KO-LIGHT fibroblasts, Gli luciferase reporter luminescence | inhibition, % at 5 µM | 340,000 compounds, 0.74% hits;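 active = inhibition above about 55%, limit read from the data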
Beta apoptosis: beta cell apoptosis inhibition | INS-1E cytokine-induced death, ATP luminescence, 48 h; percent of positive-control rescue, neutral wells zero | AID 435005 | 300,000 compounds, 0.8% hits | protection from apoptosis, % (no concentration beside the values);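 active = Every replicate reaches about 75%, or at least half do and their mean reaches it too, limit read from the data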;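 also: higher means more ATP so stronger rescue from cytokine killing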
Mdm2 MdmX PPI: disrupts the human Mdm2-MdmX interaction; SaOS-2 split-luciferase Mdm2/MdmX complementation, luminescence; inhibition, % at 8 µM; 330,000 compounds, 3% hits; AID 485346;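 active = inhibition of at least 50% at 8 µM in the primary screen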
Target sequence (O15151 whole entry, looked up): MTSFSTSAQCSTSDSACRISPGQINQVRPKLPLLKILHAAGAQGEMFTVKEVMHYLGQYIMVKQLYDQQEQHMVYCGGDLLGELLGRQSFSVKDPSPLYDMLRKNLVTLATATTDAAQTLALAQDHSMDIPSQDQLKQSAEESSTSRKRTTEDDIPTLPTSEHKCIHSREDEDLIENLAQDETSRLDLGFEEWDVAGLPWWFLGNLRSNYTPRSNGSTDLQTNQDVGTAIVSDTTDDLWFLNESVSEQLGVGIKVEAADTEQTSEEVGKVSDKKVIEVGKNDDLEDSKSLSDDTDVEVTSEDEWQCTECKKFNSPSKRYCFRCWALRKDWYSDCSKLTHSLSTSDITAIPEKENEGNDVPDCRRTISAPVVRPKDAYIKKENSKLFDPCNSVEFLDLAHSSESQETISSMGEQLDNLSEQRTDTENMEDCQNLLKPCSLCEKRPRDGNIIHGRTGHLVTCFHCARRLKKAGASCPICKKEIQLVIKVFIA
Target sequence (Q00987 whole entry, looked up): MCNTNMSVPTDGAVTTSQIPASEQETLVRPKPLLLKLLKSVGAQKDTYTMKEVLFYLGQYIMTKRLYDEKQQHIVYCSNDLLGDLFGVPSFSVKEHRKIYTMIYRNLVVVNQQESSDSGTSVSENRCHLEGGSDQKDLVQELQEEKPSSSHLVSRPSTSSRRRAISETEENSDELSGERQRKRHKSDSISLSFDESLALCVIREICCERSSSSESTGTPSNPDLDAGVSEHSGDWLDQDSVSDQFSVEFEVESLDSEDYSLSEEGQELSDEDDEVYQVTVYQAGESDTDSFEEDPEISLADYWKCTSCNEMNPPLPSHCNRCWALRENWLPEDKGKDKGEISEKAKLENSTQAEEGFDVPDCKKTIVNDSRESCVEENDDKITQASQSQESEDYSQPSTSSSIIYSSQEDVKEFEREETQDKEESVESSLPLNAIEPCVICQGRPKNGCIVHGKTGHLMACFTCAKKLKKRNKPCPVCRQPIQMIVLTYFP
Jurkat NFkB inh: lowers PMA/ionomycin-induced NF-kB signal in Jurkat cells. 330,000 compounds, 0.53% hits. inhibition, % at 4 µM. PMA/ionomycin-induced NF-kB luciferase reporter, luminescence; in the data active = inhibition above about 50%
Jurkat NFkB conf: lowers PMA/ionomycin-induced NF-kB signal in Jurkat cells; shares compounds with Jurkat NFkB inh; Jurkat NF-kB luciferase, 16 h; inhibition, % at 4 µM; 2,700 compounds, 27% hits; AID 435020;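 active = inhibition reaching about 45% at 4 µM in either replicate, limit read from the data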
Large screens that a line does not name were inactive (follow-up assays come after a bar, where shown).

CC1CCCCC1NC(=O)c1c(O)nc2ccccn2c1=O (configuration not stated)	none (no result: Beta apoptosis)
Cc1ccccc1OCCC(=O)N1CCN(S(=O)(=O)c2ccc(Cl)cc2)CC1	none
Cc1ccc(C(=O)OCC(=O)NC(C)c2ccccc2)cc1C (configuration not stated)	none
Nc1cccc(-c2cn3cc(C(F)(F)F)cc(Cl)c3n2)c1	none | Jurkat NFkB conf inactive
NC(=O)c1c(NC(=O)c2ccccc2F)sc2c1CCCC2	none | Jurkat NFkB conf inactive
O=C(CN1C(=O)NC2(CCOc3ccccc32)C1=O)NCCc1ccccc1 (configuration not stated)	Jurkat NFkB inh 64 | Jurkat NFkB conf inactive
CC(=O)N1c2ccc(S(=O)(=O)N3CCC(C(=O)Nc4cccc(C)c4)CC3)cc2CC1C (configuration not stated)	none
O=C(C[n+]1ccccc1)c1ccc(-c2ccccc2)cc1	none
COc1ccc(CNc2oc(COc3ccc(Cl)cc3)nc2C#N)cc1	none
Cc1ccc(-n2cc(C(=O)c3ccc(F)cc3)nn2)cc1Cl	none | Jurkat NFkB conf inactive
COc1cc(NC(=O)c2csc(-c3ccncc3)n2)cc(C(=O)Nc2cccc(C(F)(F)F)c2)c1	none
COCC(=O)Nc1c(C(=O)Nc2ccc3c(c2)OCCO3)oc2ccccc12	none | Jurkat NFkB conf inactive
CC(=O)c1cccc(NC(=O)COC(=O)c2ccc(S(C)(=O)=O)c([N+](=O)[O-])c2)c1	none
O=S(=O)(NCc1ccccc1)[C@@H]1CC2C=CC1C2 (some centres not stated)	none
CCOc1cc2c3c(c1)C(C)CC(C)(C)N3C(=O)C2=O (configuration not stated)	none
Cc1ccsc1C(=O)N/N=C/c1ccc2c(c1)OCO2	none | Jurkat NFkB conf inactive
CCc1cc2cc(C(=O)Nc3ccccc3F)sc2s1	none | Jurkat NFkB conf inactive
Cc1[nH]c2ccccc2c1/C=C/c1nc2ccccc2c(=O)[nH]1	none | Jurkat NFkB conf inactive
CCOC(=O)c1sc(NC(=O)c2ccc(Br)o2)cc1C	none | Jurkat NFkB conf inactive
O=C(Nc1ccccc1)c1nc2ccccc2s1	none | Jurkat NFkB conf inactive
COc1ccc(N2CCN(C(C)C(=O)N3CCc4ccccc43)CC2)cc1 (configuration not stated)	none
COc1ccc(S(=O)(=O)n2ccc(-c3cnc(-c4ccccc4)s3)n2)cc1	none
NC(=O)NOCc1ccc(Cl)cc1Cl	none
O=C(c1cc2c(ccc3ccccc32)o1)N1CCCCC1	none | Jurkat NFkB conf inactive
CC1CN(C(=O)CSc2nnc(C3CCCCC3)n2N)CC(C)O1 (configuration not stated)	none
COc1cccc(-c2cc(C(=O)Nc3cccc(O)c3)no2)c1	none | Jurkat NFkB conf inactive
N#CCC(CNc1ncc(C(F)(F)F)cc1Cl)OC(=O)c1cccc(C(F)(F)F)c1 (configuration not stated)	Jurkat NFkB inh 60.3 | Jurkat NFkB conf inactive
Cc1ccc(-c2onc3ccc(C(=O)O)cc23)cc1	Jurkat NFkB inh 51.7 | Jurkat NFkB conf inactive
NC(=O)CC(NC(=O)Cc1ccc(Br)cc1)c1ccc(NCC2CC2)c([N+](=O)[O-])c1 (configuration not stated)	Jurkat NFkB inh 51 | Jurkat NFkB conf inactive
CC(=O)N(CC(=O)N(CC(=O)O)c1ccc(Cl)cc1)c1ccc(Cl)cc1	none (no result: 697 NFkB inh, Beta apoptosis, Mdm2 MdmX PPI, Jurkat NFkB inh)
Cc1sc2ncnc(N3CCCCC3)c2c1C	none
CCOC(=O)c1[nH]c(C)c(/C(O)=C2\C(=O)C(=O)N(CCCN3CCOCC3)C2c2cccs2)c1C (configuration not stated)	Jurkat NFkB inh 55 | Jurkat NFkB conf inactive
O=C(c1cc2cc3ccc(Cl)cc3nc2o1)N1CCCCCC1	none | Jurkat NFkB conf inactive
CC(=O)Nc1ccc(/C=C/c2nc3ccccc3o2)cc1	none (no result: Beta apoptosis) | Jurkat NFkB conf inactive
CCN(CC)CCCNCC(=O)Nc1ccc(OC)c(Cl)c1	none (no result: Gli-Sufu antag)
O=C(Nc1ccc(OC(F)(F)F)cc1)c1ccc2ccccc2n1	none
Cc1ccc(CNC(=O)c2cc(C)nn2-c2ccccc2)cc1	none
CC(=O)Nc1ccc(S(=O)(=O)N2CCSc3ccccc32)cc1	Jurkat NFkB inh 56 | Jurkat NFkB conf 49
Cc1ccccc1NS(=O)(=O)c1ccc(N2CCCC2=O)cc1	Jurkat NFkB inh 53.9 | Jurkat NFkB conf inactive
O=C(CN1CCN(S(=O)(=O)N2CCCCC2)CC1)Nc1ccc(Cl)c(Cl)c1	none
O=C(Nc1ccc2c(c1)CCC2)c1cccc(OC(F)F)c1	none | Jurkat NFkB conf inactive
CC12CC3OC3CC1CCC1C2CCC2(C)C1CCC21OCCO1 (configuration not stated)	none (no result: 697 NFkB inh, Beta apoptosis, Mdm2 MdmX PPI, Jurkat NFkB inh)
COc1cc2c(cc1OC)CN(C(=O)c1ccc3nc[nH]c3c1)CC2	Jurkat NFkB inh 60.8 | Jurkat NFkB conf inactive
Cc1ccnc(NC(=O)c2sc3cc(Cl)ccc3c2Cl)c1	none | Jurkat NFkB conf inactive
O=C(O)c1ccc(N/N=C/c2ccc3c(c2)OCO3)cc1	Jurkat NFkB inh 75.2 (no result: Beta apoptosis) | Jurkat NFkB conf inactive
O=[N+]([O-])c1ccc(Cl)c(S(=O)(=O)NCCc2ccccn2)c1	none | Jurkat NFkB conf inactive
Cc1cc(-n2c(C)cc(C(=O)CSc3ncnc4ccccc34)c2C)no1	Gli-Sufu antag 72.8, Jurkat NFkB inh 55.5 | Jurkat NFkB conf inactive
CC(C)(C)C(=O)Nc1nnc(SCC(=O)NC2CCCC2)s1	none
CC1=C(CC(=O)O)c2cc(F)ccc2C1=Cc1ccc(S(C)(=O)=O)cc1	none
Cc1c(NC(=O)C(C)OC(=O)CCOc2ccccc2)c(=O)n(-c2ccccc2)n1C (configuration not stated)	none
CC(C)(C)c1ccc(C(=O)Nc2ccc(Oc3cccnc3)nc2)cc1	Jurkat NFkB inh 51.7 | Jurkat NFkB conf inactive
COc1cccc(/C=C/C(=O)Nc2ccc3c(c2)OCCO3)c1OC	none | Jurkat NFkB conf inactive
CCOc1ccc(N(C)S(=O)(=O)c2cc(-c3cc(C)no3)ccc2OC)cc1	none
CC1CN(C(=O)CCNC(=O)c2ccc(Br)cc2)CC(C)O1 (configuration not stated)	none
N#C/C(=N\Nc1ccccc1[N+](=O)[O-])C(=N)N1CCCCC1	none | Jurkat NFkB conf inactive
COC(=O)c1ccc(CN=C(NS(=O)(=O)c2ccccc2)c2ccccc2)cc1	none
O=C(Nc1ccc2c(c1)OCO2)Nc1ccc2c(c1)OCO2	none
CC(C)Nc1ccc(C(CC(N)=O)NC(=O)c2ccc(Br)cc2)cc1[N+](=O)[O-] (configuration not stated)	Jurkat NFkB inh 59 | Jurkat NFkB conf inactive
COC(=O)c1c(-c2ccc(OC)c(OC)c2)csc1N	none
Cc1ccc(C(=O)c2sc3nsc(C)c3c2N)cc1	none | Jurkat NFkB conf inactive
O=C(N/N=C/c1ccc2c(c1)OCO2)c1cccs1	none
O=C1c2cccc(NCCCNCCO)c2C(=O)c2cccc(NCCCNCCO)c21	none (no result: 697 NFkB inh, Beta apoptosis, Mdm2 MdmX PPI, Jurkat NFkB inh)
NCC(c1ccccc1)c1c[nH]c2ccccc12 (configuration not stated)	none
CCOCC(=O)Nc1c(C(=O)Nc2ccc3c(c2)OCCO3)oc2ccccc12	none | Jurkat NFkB conf inactive
CC12CCC(C(N)C1=O)C2(C)C (configuration not stated)	none (no result: 697 NFkB inh, Beta apoptosis, Mdm2 MdmX PPI, Jurkat NFkB inh)
COc1ccc(S(=O)(=O)Cc2ccc(C(=O)N3CCN(c4cccc(C)c4)C(C)C3)o2)cc1 (configuration not stated)	Jurkat NFkB inh 61 (no result: Beta apoptosis) | Jurkat NFkB conf inactive

High-throughput results deposited in PubChem BioAssay by several laboratories.
